Source: PubChem BioAssay
PLCb3 inh: inhibitors of human phospholipase C beta3 | Q01970 | Purified PLC-beta3, fluorogenic substrate, fluorescence | inhibition, % at 12.2 µM | actives 0.18% (n = 370,000); in the data active = inhibition above about 11%
proKLK7 act: proKLK7 (human) activation, primary screen; P49862; actives 0.9% (n = 370,000); activation, % at 7 µM; purified proKLK7, EDANS-DABCYL substrate fluorescence; 100% is mature enzyme control, 0% vehicle;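 active = activation above the mean of all tested compounds plus 3 SD, computed per campaign excluding outliers beyond control limits, cut at about 13% in these data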
Target sequence (P49862 whole entry, looked up): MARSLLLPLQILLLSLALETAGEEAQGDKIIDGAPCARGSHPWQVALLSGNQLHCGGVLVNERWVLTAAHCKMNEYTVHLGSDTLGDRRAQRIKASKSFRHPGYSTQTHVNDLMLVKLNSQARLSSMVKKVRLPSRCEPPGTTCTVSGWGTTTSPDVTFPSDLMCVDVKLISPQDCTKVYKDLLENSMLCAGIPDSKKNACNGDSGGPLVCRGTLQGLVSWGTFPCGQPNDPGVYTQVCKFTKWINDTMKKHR
ADAM17 inh: ADAM17 inhibition, QFRET primary screen; actives 0.83% (n = 370,000); recombinant ADAM17, EDANS/DABCYL FRET peptide cleavage; P78536; AID 720648; inhibition, % at 6.95 µM;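 active = inhibition above the mean of compounds lying between control limits plus 3 SD, set per campaign, cut at about 8.5% in these data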
PLCg1 inh: blocks human PLC-gamma1 enzyme activity. inhibition, % at 12.2 µM. purified PLC-gamma1, fluorogenic substrate, fluorescence. P19174. actives 0.84% (n = 370,000). AID 720700; in the data active = inhibition above about 9.5%
ADAM10 inh: inhibits human ADAM10. recombinant ADAM10, EDANS/DABCYL FRET peptide cleavage, 3 h. inhibition, % at 7 µM. actives 0.62% (n = 370,000). AID 720582;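 active = inhibition above a per-campaign cutoff equal to the mean of compounds falling between control-based bounds plus 3 SD, cut at about 20% in these data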
proKLK7 act conf: confirmation of human kallikrein-7 zymogen activators; purified proKLK7, EDANS-DABCYL substrate fluorescence; scaled: vehicle 0, mature enzyme 100; actives 68% (n = 3,200); shares compounds with proKLK7 act; AID 686949; activation, % at 7 µM;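 active = activation, as change over the incubation, above the mean of all tested compounds plus 3 SD, cut at about 13% in these data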
EDANS-DABCYL int: counter-screen for kallikrein-7 activators: EDANS-DABCYL optical interference. actives 80% (n = 3,200). shares compounds with proKLK7 act. EDANS-DABCYL substrate fluorescence interference, no enzyme, 4 h; solvent 0%, active enzyme control 100%. AID 686952. activation, % at 7 µM;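 active = activation above the all-compound mean plus 3 SD, ignoring values outside control-based bounds, cut at about 4.8% in these data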;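 note: value is the 4 h activation minus the activation read at time zero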
EDANS interf: EDANS fluorescence interference in dose response, no enzyme; EDANS-DABCYL peptide fluorescence interference; shares compounds with proKLK7 act; AID 720493; EC50, µM; actives 20% (n = 250);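 active = compounds that raise the fluorescence signal in this interference counterscreen, with EC50 at or below 10 µM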;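 note: intact quenched peptide substrate alone read at 355 nm excitation and 520 nm emission; signal is fluorescence gain from T0 to T4 after four hours at room temperature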
Large screens that a line does not name were inactive (follow-up assays come after a bar, where shown). Hits are enriched below; roughly 2.9% of the tested compounds scored in any of these assays.

O=c1[nH]c2cc3ccccc3cc2nc1-c1nnnn1C1CCCC1	none
CC(C)(C)CNC(=O)C1(C)CCN1C(=O)c1ccccc1CCc1ccccc1 (stereo not given)	none
COc1ccc2cc3cc(C(=O)NCc4cccs4)oc3nc2c1	none
COc1ccccc1N(O)C1CC(=O)N(c2ccc(F)cc2)C1=O (stereo not given)	none
C(=N\N(Cc1ccccc1)c1ccccc1)/c1cccnc1	none
Cc1cc(=O)c2c(N(C)C)cccc2[nH]1	proKLK7 act 82.5 | proKLK7 act conf 56.8 | EDANS-DABCYL int 69.3
O=C1CCC(=O)c2ccc3c4c(ccc1c24)CC3	none
COC(=O)C1CN(Cc2ccc(Cl)cc2)CCS(=O)(=O)N1Cc1cn(Cc2ccc(Cl)cc2)nn1 (stereo not given)	none
COC(=O)Cc1c(C)c2ccc(OC(=O)c3ccco3)cc2oc1=O	proKLK7 act 439 | proKLK7 act conf 736 | EDANS-DABCYL int 741
Cc1ccc(S(=O)(=O)C2CCN(c3nc(-c4cccs4)nc4ccccc34)CC2)cc1	none (no result: proKLK7 act)
CCC1(C(=O)c2ccc(Cl)cc2)C2c3ccccc3OC(=O)C21C(=O)Nc1ccccc1 (stereo not given)	none
COC(=O)[C@]12C[C@H](CC(=O)NCc3ccc(C)o3)C(=O)N(Cc3ccc4c(c3)OCO4)C1=C[C@H](C(C)(C)C)O[C@@H]2C	none
C=CCNCc1ccc(OC)cc1OC	none
CC1(c2nnnn2Cc2ccccc2)CCCCC(=O)N1Cc1cccs1 (stereo not given)	none
CNC(=O)c1[nH]cnc1C(=O)N[C@@H](Cc1ccccc1)C(=O)OCc1ccccc1	none
CCC1(C)Cc2ccccc2-c2nc(NN)[nH]c(=O)c21 (stereo not given)	none
COc1ccccc1N1C(=O)CC(N(O)c2ccccc2)C1=O (stereo not given)	proKLK7 act 117 | proKLK7 act conf 192 | EDANS-DABCYL int 195
COc1ccc(OC)c(/C=N/NC(=O)CCc2c(C)n[nH]c2C)c1	proKLK7 act 17 | proKLK7 act conf 32 | EDANS-DABCYL int 35
CCN1CCN(Cc2c(O)c(Cl)cc3c(C)cc(=O)oc23)CC1	proKLK7 act 71 | proKLK7 act conf 81 | EDANS-DABCYL int 80
Cc1cc(=O)oc2c3c(cc(OCC(=O)NCC(=O)N[C@H](C(=O)O)C(C)C)c12)OC(C)(C)CC3	proKLK7 act 43 | proKLK7 act conf 62 | EDANS-DABCYL int 72
CC(C)(C)C(=O)Nc1ccc(/C=C/C(=O)c2ccco2)cc1	proKLK7 act 78.1 | proKLK7 act conf 53.4 | EDANS-DABCYL int 47.6
CC(C)OC(=O)CC(=O)CSc1nc2c(cc1C#N)CCCC2	proKLK7 act 20 | proKLK7 act conf 71 | EDANS-DABCYL int 77
CCN(CC)Cc1c(O)ccc2c(-c3ccccc3)cc(=O)oc12	proKLK7 act 22.2 | proKLK7 act conf 23.4 | EDANS-DABCYL int 28.6
CNc1cncc(-c2cccc(C(=O)N(C)C)c2)n1	proKLK7 act 51 | proKLK7 act conf 60 | EDANS-DABCYL int 63
CCC(Oc1ccccc1)C(=O)N1CCN(S(=O)(=O)c2ccccc2)CC1 (stereo not given)	none
COc1cccc(CNC(=O)COc2cc3c(c4oc(=O)cc(C)c24)CCC(C)(C)O3)c1	none
Cc1ccc(NC(=O)CSC(C)C(=O)OCc2cc(=O)oc3cc(O)ccc23)cc1 (stereo not given)	proKLK7 act 241 | proKLK7 act conf 314 | EDANS-DABCYL int 275
O=C(O)CNS(=O)(=O)c1ccc2c3c(cccc13)C(=O)N2	proKLK7 act 59.5 | proKLK7 act conf 72.9 | EDANS-DABCYL int 72.7
COc1ccc(OC)c(/C=C/C(=O)NC2=NCCS2)c1	none
CCc1cc(=O)oc2cc(OC(C)=O)cc(OC(C)=O)c12	proKLK7 act 79 | proKLK7 act conf 486 | EDANS-DABCYL int 534
COc1ccc(OC)c(/C=N/NC(=O)c2cnccn2)c1	proKLK7 act 26 | proKLK7 act conf 36 | EDANS-DABCYL int 39
O=c1ccc2ccc(O[C@@H]3O[C@H](CO)[C@@H](O)[C@H](O)[C@H]3O)c(O)c2o1	none
C[C@H](O)[C@@H]1C(=O)N2CCc3c([nH]c4ccccc34)[C@@H]2C[C@@H]1N(C)C(=O)OCc1ccccc1	none
CN(c1cccc(NC(=O)CN(c2ccc(Cl)c(Cl)c2)S(=O)(=O)c2ccccc2)c1)S(C)(=O)=O	none
O=c1[nH]c(N2CCOCC2)cc2ccccc12	proKLK7 act 34.1 | proKLK7 act conf 19.6 | EDANS-DABCYL int inactive | EDANS interf inactive
Cc1cc(N(C)Cc2ccccc2)nc2cc(O)ccc12	proKLK7 act 35 | proKLK7 act conf 64 | EDANS-DABCYL int 74
C/C=C/c1ccc(OCC(=O)Nc2ccc(C(N)=O)cc2)c(OC)c1	none
COc1ccc(C(F)(F)F)cc1NC(=O)C(OC(=O)CNC(=O)c1ccccc1)c1ccccc1 (stereo not given)	none (no result: proKLK7 act)
COc1ccc(OC)c(C(c2c(O)nc(SC)[nH]c2=O)c2c(O)nc(SC)[nH]c2=O)c1	proKLK7 act 12.8 | proKLK7 act conf 15.3 | EDANS-DABCYL int 14.7
CCOC(=O)CC(=O)CSc1nc(C)cc(-c2cccnc2)c1C#N	proKLK7 act 35 | proKLK7 act conf 98 | EDANS-DABCYL int 72 | EDANS interf 5.5
COc1ccc(N2C3=C(C(=O)CC(C)(C)C3)C(c3cnn(C)c3)C3=C2CC(C)(C)CC3=O)cc1	proKLK7 act 21 | proKLK7 act conf inactive | EDANS-DABCYL int inactive
COc1ccc2c(OC)c3ccoc3nc2c1OC	proKLK7 act 26.8 | proKLK7 act conf 31.2 | EDANS-DABCYL int 62.0
CCCNc1nc2nc3ccccn3c(=O)c2cc1C(=O)NCCN1CCOCC1	proKLK7 act 26 | proKLK7 act conf 21 | EDANS-DABCYL int 20
CSc1ccc(-c2cccc3nncn23)cc1	proKLK7 act 20.7 | proKLK7 act conf 25.7 | EDANS-DABCYL int 24.7
COc1ccccc1-n1cnnc1SCC(=O)Nc1cccc(S(N)(=O)=O)c1	none
